Results on 93 compounds are retold here after PubChem BioAssay AID1445 (SRMLSC, 2008).

The whole screen tested about 220,000 compounds, of which about 910 (0.41%) were called active. For the sample, actives were picked, then their nearest neighbours and some compounds at random. Entries with a potency or affinity are not part of this list. Unmarked numbers belong to inactive results.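 The calls were made as follows: active = primary inhibition above the hit cutoff, then over 50% inhibition at one or more dose response concentrations (cut at about 23% in these data, passing the limit was not always enough); inconclusive = conflicting primary data, or primary hits not chosen for dose response; inactive = low primary inhibition, or under 50% at every dose.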

By inhibition is commonly meant the drop in the measured response relative to a control, in per cent.

This experiment deals with Aminopeptidase N (Plasmodium falciparum (isolate 3D7)) (UniProt O96935). Description: malaria alanyl aminopeptidase activity blockers – biochemical, fluorogenic H-Leu-NHMec substrate, 1536-well (AID 1445).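 Also: plate controls were DMSO full reaction for no effect and no enzyme background for full effect.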 The following applies: recombinant M1AAP, H-Leu-NHMec fluorogenic kinetic assay; at 30 µM, active compounds read high unless noted.
Chain of Aminopeptidase N (Plasmodium falciparum (isolate 3D7)) (O96935 whole entry, looked up): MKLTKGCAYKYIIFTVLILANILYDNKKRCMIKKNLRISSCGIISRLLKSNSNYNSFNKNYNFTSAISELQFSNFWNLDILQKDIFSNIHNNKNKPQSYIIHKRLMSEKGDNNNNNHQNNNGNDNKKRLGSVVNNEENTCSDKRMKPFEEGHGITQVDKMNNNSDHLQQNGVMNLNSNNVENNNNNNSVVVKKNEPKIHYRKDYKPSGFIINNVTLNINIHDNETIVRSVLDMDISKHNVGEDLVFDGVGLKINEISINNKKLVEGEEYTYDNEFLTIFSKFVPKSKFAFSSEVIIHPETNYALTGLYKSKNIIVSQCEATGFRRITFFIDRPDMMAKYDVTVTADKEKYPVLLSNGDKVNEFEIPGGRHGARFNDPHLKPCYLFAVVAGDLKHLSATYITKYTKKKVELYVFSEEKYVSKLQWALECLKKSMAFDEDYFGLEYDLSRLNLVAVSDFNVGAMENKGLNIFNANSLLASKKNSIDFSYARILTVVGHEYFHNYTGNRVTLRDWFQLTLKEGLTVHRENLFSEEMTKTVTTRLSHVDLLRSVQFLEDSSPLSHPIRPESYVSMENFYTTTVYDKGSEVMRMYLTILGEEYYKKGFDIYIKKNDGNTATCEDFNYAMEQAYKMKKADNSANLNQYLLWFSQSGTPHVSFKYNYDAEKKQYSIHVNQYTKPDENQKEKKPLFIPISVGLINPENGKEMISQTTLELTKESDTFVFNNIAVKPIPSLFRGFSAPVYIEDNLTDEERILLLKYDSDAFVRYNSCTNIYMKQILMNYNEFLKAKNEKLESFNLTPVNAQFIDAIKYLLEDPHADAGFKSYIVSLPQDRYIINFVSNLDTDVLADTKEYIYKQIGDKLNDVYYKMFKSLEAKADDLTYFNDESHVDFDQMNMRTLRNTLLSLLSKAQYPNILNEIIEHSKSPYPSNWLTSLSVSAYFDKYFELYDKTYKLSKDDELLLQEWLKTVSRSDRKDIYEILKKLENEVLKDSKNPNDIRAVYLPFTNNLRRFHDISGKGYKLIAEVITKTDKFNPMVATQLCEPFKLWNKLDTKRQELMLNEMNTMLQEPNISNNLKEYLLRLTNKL
Turning to `CCOc1ccccc1NC(=O)c1ccc(S(=O)(=O)N(C)C)cc1`, the inhibition was -1.64%. Regarding `COCc1nnc(NS(=O)(=O)c2ccc([N+](=O)[O-])cc2)s1`, the inhibition was 2.64%. Take `CCOC(=O)Cc1nnc(NC(=O)CSc2nnc3c4ccccc4n(C(C)C)c3n2)s1`: the inhibition was 10.5%. For `COc1ccc2c(CC(=O)NCC3CCC(C(=O)O)CC3)cc(=O)oc2c1` (stereo not drawn), the inhibition is 3.73%. In the case of `O=C(O)c1cccc(CSc2n[nH]c(-c3ccc(Cl)cc3Cl)n2)c1`, the inhibition was 7.08%. For `Cn1c(C(=O)NC2CCCCC2)cc2c(=O)n(C)c3ccccc3c21` the value was -0.49%. As for `CC(C)(C)C(=O)Nc1ccc(S(=O)(=O)Nc2ccccn2)cc1`, the inhibition is 4.68%. Take `COC(=O)CCC(=O)N1CCOCCOCCOCC1`: the inhibition was 3.89%. The value for `Cc1ccsc1C1NC(=O)c2c(sc3c2CCCC3)N1` (stereo not drawn) was -10.2%; that for `CCNC(=S)N1CCC(NC(=O)c2ccco2)CC1` was -4.14%. The value for `CC1=CC(C)(C)NC(=S)N1c1ccccc1C` was 0.18%; that for `Cc1ccc(S(=O)(=O)Nc2nc3ccccc3nc2NCc2ccco2)cc1C` was 25.4% (active). Consider `O=C(c1cccc([N+](=O)[O-])c1)N1CCN(Cc2ccc3c(c2)OCO3)CC1`, for which the inhibition is 0.06%. Take `COC(=O)c1cc(Br)c(N)cc1OC`: the inhibition was -6.6%.

In the case of `Cc1[nH]c2ccc(OC(=O)N3CCOCC3)cc2c1C(=O)OC(C)C`, the inhibition is 8.46%. `CC(C)(C)N1C(=O)c2ccccc2NC(=O)N1Cc1ccc(Br)cc1`: the inhibition was 2.07%.

As to `COc1cc(/C=C2/SC(=S)N(CC(=O)Nc3nc4ccccc4s3)C2=O)cc(OC)c1OC`, the inhibition is 6.28%.

As for `CCCS(=O)(=O)N1CCCC(C(=O)c2cccc(Cl)c2)C1` (stereo not drawn), the inhibition is 2.05%. Take `Fc1cccc(Nc2nc(Cl)nc(Cl)n2)c1`: the inhibition is 8.99%. Turning to `CCC(C)NC(=O)CN(C)S(=O)(=O)c1ccc2c(c1)c(=O)n(C)c(=O)n2C` (stereo not drawn), the inhibition was -4.82%. As to `Cc1cc(C(C)(C)C)ccc1OCCN1CCCC1`, the inhibition was 8.65%. The value for `O=C(c1ccc2c(c1)OCO2)C1CCCN(C2CCN(CCc3ccccc3)CC2)C1` (stereo not drawn) was 6.4%. For `CCN1C(=O)c2ccc(C(=O)NCc3ccccc3)cc2C1=O`, the inhibition is 1.2%.

On to `Cc1cc(NC(=O)CN2C(=O)NC(C)(c3ccc(OC(F)F)cc3)C2=O)no1` (stereo not drawn), for which the inhibition was 7.82%. Take `O=C(c1ccccc1F)N1CCN=C1c1ccccc1`: the inhibition is 6.9%.

In the case of `COc1cc([N+](=O)[O-])ccc1-c1ccc(/C=N/NC(N)=O)o1`, the inhibition was 0.13%.

As to `Cc1ccc(C)c2[nH]c(=O)c(C(c3nnnn3Cc3ccco3)N3CCc4ccccc4C3)cc12` (stereo not drawn), the inhibition is 24.6% (active). As to `COC(=O)C1=C(C)NC(C)=C(C(=O)OC)C1c1ccc(-c2cccc([N+](=O)[O-])c2)o1`, the inhibition was 7.62%. As to `CCOC(=O)C(=O)Nc1nnc(SCc2ccc(F)cc2)s1`, the inhibition was 2.28%.

Consider `CCc1cccc(CC)c1NC(=O)COC(=O)c1ccc(F)c(S(=O)(=O)N(CC)CC)c1`, for which the inhibition is 3.7%. As to `COc1ccc(-c2nn(-c3ccccc3)cc2/C=C/C(=O)N2CCN(c3ccccn3)CC2)cc1`, the inhibition is 1.49%. For `Cc1ccc(NC(=O)CN2C(=O)S/C(=C\c3ccc(-c4cccc(C(=O)O)c4C)o3)C2=O)cc1` the value was 0.51%; for `O=C(N/N=C/c1cc([N+](=O)[O-])ccc1O)c1ccncc1`, 18.8%; for `O=C(/C=C/c1cccc(Br)c1)N1CCN(c2ccccn2)CC1`, 12.4%.

As for `CCC(C)NC(=O)COC(=O)c1csc2c1CCCC2` (stereo not drawn), the inhibition was 7.63%. With `CCCN1C(=O)/C(=C/c2c(NCCCOCC)nc3c(C)cccn3c2=O)SC1=S`, the inhibition was -3.51%. `Cc1cc2cc(C#N)c(NCCNC(=S)NCCCN3CCOCC3)nc2cc1C`: the inhibition was 11%. The value for `O=C(CSc1nnc(-c2ccncc2)n1C1CCCCC1)Nc1ccccc1` was 0.45%.

`Cn1nc(C(F)(F)F)c2cc(C(=O)Nc3ccc(F)c(Cl)c3)sc21`: the inhibition was 8.67%. For `O=c1cnnc(N/N=C/c2ccc3c(c2)OCO3)[nH]1` the value was 4.09%. On to `COc1ccc2[nH]c(=O)c(NC(N)=S)nc2c1`, for which the inhibition is 16.1%. With `CCCN1C(=O)/C(=C/c2c(NCCCOC(C)C)nc3c(C)cccn3c2=O)SC1=S`, the inhibition was -6.67%. `CCN(CC)CCCNc1oc(-c2cccc(Cl)c2)nc1C#N`: the inhibition is 12.2%.

For the compound `CC(=O)Nc1ccc(NS(=O)(=O)c2cc([N+](=O)[O-])ccc2C)cc1`, the inhibition was 2.22%.

For the compound `CC1CCCN(Cc2c(O)ccc3c(=O)c(-c4nc5ccccc5s4)c(N)oc23)C1` (stereo not drawn), the inhibition was 24.6% (active).

Consider `CCCCc1cc(=O)oc2cc(OCc3nn[nH]n3)c(Cl)cc12`, for which the inhibition was 6.21%. For `COCc1cc(C)n(CC(=O)OC)c(=O)c1C#N`, the inhibition was 6.13%. On to `CC(=O)Nc1ccc(S(=O)(=O)Nc2nc3ccccc3nc2Nc2ccc(S(N)(=O)=O)cc2)cc1`, for which the inhibition is 19.6%. For the compound `O=C(N/N=C/c1cc(Cl)cc([N+](=O)[O-])c1O)C1CC1`, the inhibition is 29.8%. `Cc1ccc(N2C(=O)c3ccc(C(=O)O)cc3C2=O)c(C)c1`: the inhibition is -3.18%. Regarding `C/C(Cc1ccccc1)=N/NC(=O)CCCC(=O)N/N=C(/C)Cc1ccccc1`, the inhibition is 1.32%.

Regarding `O=C(NNC(=O)c1cc(-c2ccccc2)nc2ccccc12)Nc1cccc(Cl)c1`, the inhibition is 6.82%. Turning to `COc1ccccc1C(=O)Nn1c(-c2cccs2)nc2ccccc2c1=O`, the inhibition was 10.4%. Consider `O=C1c2oc3ccccc3c(=O)c2C(c2cccc(O)c2)N1CCCN1CCOCC1` (stereo not drawn), for which the inhibition was 26.8% (active). Regarding `CC(Sc1ccc(Cl)cc1)C(=O)Nc1ccccc1C(=O)N1CCOCC1` (stereo not drawn), the inhibition was -3.03%. As for `CC(c1ccccc1)C1CC(=O)N(C2CCCCC2)C1=O` (stereo not drawn), the inhibition was -0.34%. The value for `O=c1c(=Nc2ccccc2O)c(=O)c2ccccc12` was -8.18%; that for `CCCCc1nc(NCCNC(=O)c2ccccc2)c(C#N)c2c1CSC(C)(C)C2` was 24.4% (active). For the compound `Cc1ccc(C(=O)Nc2ccc3c(c2)CCC3)o1`, the inhibition was 6.8%.

Consider `Cc1ccc(C(C(=O)NC(C)(C)C)N(Cc2cccs2)C(=O)c2ccc3c(c2)OCCO3)cc1` (stereo not drawn), for which the inhibition was 9.95%. As to `Cc1nc2ccc(Cl)cc2nc1C`, the inhibition was 5.55%.

Consider `COc1cc(/C=C2\SC(=S)N(NC(=O)c3cccnc3)C2=O)ccc1O`, for which the inhibition was 19.8%. `COc1ccc(S(=O)(=O)N(NC2=NS(=O)(=O)c3ccccc32)C(=O)C(C)C)cc1`: the inhibition is 9.06%. The value for `Cc1cc(C)n(-c2ccc(F)cc2)c(=O)c1C#N` was 3.92%; that for `O=C(COC(=O)c1ccccc1NC(=O)c1ccco1)NCc1ccc2c(c1)OCO2` was -2.79%; that for `CCOC(=O)c1ccc(NC(=O)CNS(=O)(=O)c2ccccc2)cc1` was 2.05%. The value for `CC(=O)Cc1nsc(NC(=O)c2ccco2)n1` was 0.74%; that for `COc1cccc(NC(=O)C2CCN(S(=O)(=O)c3ccc4c(c3)OCCO4)CC2)c1` was 43% (active). The value for `Cc1c(Cc2ccccc2)c(=O)oc2cc(OC(=O)c3ccccc3)ccc12` was 1.43%.

For the compound `COC(C[C@@H](O)CC(=O)[C@@H](C)OCc1ccccc1)OC`, the inhibition is -6.94%. `Oc1ccc(Cl)cc1N=Cc1sc2ccccc2c1Cl`: the inhibition is 21%. As for `O=C(/C=C\Nc1ccc2c(c1)OCO2)c1ccc(Cl)s1`, the inhibition was 3.02%. Turning to `CCCCc1[nH]c(=O)c(C#N)c2c1CSC(C)(C)C2`, the inhibition is 23.7% (active). For `O=C(CN1CCCN(S(=O)(=O)c2ccc(F)cc2)CC1)Nc1ccccc1Br` the value was 7.31%; for `CCOC(=O)CN(C(=O)CNC(=O)c1ccco1)C(C(=O)NC1CCCCC1)c1cccs1` (stereo not drawn), 2.4%; for `C=CCSc1nnc(NC(=O)c2ccc(Cl)nc2)s1`, 2.22%. As to `Nc1nonc1-c1nc2ccccc2n1CC(=O)Nc1ccccc1`, the inhibition was 2.57%. As to `CC(=O)c1cccc(NC(=O)c2cc(-n3cnnc3)ccc2Cl)c1`, the inhibition is 6.6%. For `Cc1ccc(-c2cc(NC(=O)CSc3n[nH]c(N)n3)n(-c3ccccc3)n2)cc1`, the inhibition was 3.01%. On to `Cc1ccc(N2C(=O)/C(=C\c3ccco3)SC2=S)cc1`, for which the inhibition is 2.77%. As for `NC(=O)C(=O)N/N=C/c1c(F)c(F)c(F)c(F)c1F`, the inhibition is 13.6%. The value for `CSc1cccc(-n2cc(-c3ccc4c(c3)OCO4)[nH]c2=O)c1` was 25.8% (active); that for `COc1cccc(NC(=O)C2CCCN(S(=O)(=O)c3cccc4cccnc34)C2)c1` (stereo not drawn) was 4.01%. On to `Clc1cnc(N/N=C/c2cccs2)c(Cl)c1`, for which the inhibition is 4.04%. The value for `COc1cc2c(cc1OC)C(c1cccs1)NCC2` (stereo not drawn) was 0.84%; that for `CC(C)Cn1c(-c2ccncc2)n[nH]c1=S` was -1.73%. For `O=C(Nc1nnc(SCc2ccccc2)s1)c1cccs1`, the inhibition was -2.48%.

For the compound `COC(=O)c1ccc(NC(=O)C2CC2)o1`, the inhibition was -0.61%. As for `N#CC1=C(N)C2=CCCC[C@H]2[C@H](c2ccc(Br)cc2)C1(C#N)C#N`, the inhibition is 1.37%. On to `CCOc1ccc(/C=C2\SC(=S)N(C(C(=O)O)c3ccccc3)C2=O)cc1OC` (stereo not drawn), for which the inhibition is 14.7%.

`N=C(N)N=Nc1c(O)[nH]c2ccc(Br)cc12`: the inhibition is 10.3%. For `COc1ccc(NS(=O)(=O)c2cccs2)c(OC)c1` the value was 5.44%; for `Cc1ccc(NC(=O)CCNS(=O)(=O)c2ccc3c(c2)c(=O)n(C)c(=O)n3C)cc1C`, 9.45%.
